According to PubChem BioAssay (EPA / NIEHS):
The source made the active and inactive calls. How the source made its calls: active means hit-call score of the fitted dose curve at least 0.9, where 1 is the maximum; inactive means score below 0.9.

Tests used:
[1] = biological target: CCAAT/enhancer-binding protein beta (Homo sapiens) (UniProt P17676); test: ATG_C_EBP_CIS: Attagene CIS-FACTORIAL HepG2 Assay for human CCAAT/Enhancer Binding Protein (C/EBP) beta (AID 2282927); conditions: HepG2 Attagene cis-factorial transcription factor reporter; actives raise or lower the signal
Sequence of CCAAT/enhancer-binding protein beta (Homo sapiens) (P17676 whole entry, looked up): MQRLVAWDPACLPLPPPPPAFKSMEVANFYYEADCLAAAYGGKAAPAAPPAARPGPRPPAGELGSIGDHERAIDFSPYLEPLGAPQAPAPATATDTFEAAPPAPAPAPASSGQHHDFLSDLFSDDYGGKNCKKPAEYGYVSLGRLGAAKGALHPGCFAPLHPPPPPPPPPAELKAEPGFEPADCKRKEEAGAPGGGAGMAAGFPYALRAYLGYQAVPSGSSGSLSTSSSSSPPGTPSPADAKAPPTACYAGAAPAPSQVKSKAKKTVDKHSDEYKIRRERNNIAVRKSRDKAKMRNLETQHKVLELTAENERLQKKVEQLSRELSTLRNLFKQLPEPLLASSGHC
How it was run: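 Following a 24 h incubation with test chemical, transfected HepG2 cells yielded RNA whose reporter transcripts were quantified by RT-PCR and fluorescent capillary electrophoresis, with DMSO serving as baseline for bidirectional fitting.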

[2] = ATG_CMV_CIS: Attagene CIS-FACTORIAL HepG2 Assay for human CMV (Internal Marker) (AID 2282928); conditions: HepG2 CMV promoter reporter, transcription factor profiling; actives raise or lower the signal;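 further: endpoint acts as a background internal control marker rather than a target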
How it was run: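 After transient transfection of HepG2 with reporter transcription units driven by cis-regulatory promoters, cells receive test chemical for 24 h. Labeled reporter amplicons, digested with HpaI, are sized and quantified by capillary electrophoresis against DMSO.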

[3] = ATG_AP_1_CIS: Attagene CIS-FACTORIAL HepG2 Assay for human Activator Protein 1 (AP-1) (AID 2282931); conditions: HepG2 Attagene cis-factorial AP-1 reporter mRNA; actives raise or lower the signal
How it was run: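 Cis-regulated reporter units transiently expressed in HepG2 report endogenous transcription-factor activity. Signal: reporter mRNA at 24 h, via RT-PCR and fluorescent capillary electrophoresis. Endpoint derived by bidirectional fitting, DMSO as negative control.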

[4] = ATG_AP_2_CIS: Attagene CIS-FACTORIAL HepG2 Assay for human Activator Protein 2 (AP-2) (AID 2282932); conditions: HepG2 AP-2 cis-reporter, Attagene transcription factor profiling; actives raise or lower the signal
How it was run: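 HepG2 cells were transiently transfected with multiple cis-promoter reporter transcription units and dosed for 24 h. Reporter mRNA was measured by RT-PCR with capillary electrophoresis fluorescence; bidirectional fits relative to DMSO baseline.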

[5] = ATG_BRE_CIS: Attagene CIS-FACTORIAL HepG2 Assay for human Bone Morphogenetic Protein (BMP) Response Element (BRE) (AID 2282933); conditions: HepG2 BMP response element reporter, Attagene transcription factor profiling; actives raise or lower the signal
How it was run: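 HepG2 cells transiently transfected with CIS reporter units (endogenous TF activity, BMP response element), dosed 24 h. Reporter mRNA quantified by RT-PCR, fluorescent labelling and capillary electrophoresis; bidirectional fit vs DMSO baseline.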

[6] = ATG_E_Box_CIS: Attagene CIS-FACTORIAL HepG2 Assay for human Enhancer Box (E-box) (AID 2282936); conditions: HepG2 E-box cis-reporter transcription, actives raise or lower the signal
How it was run: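 HepG2 cells transiently transfected with multiplexed cis-element reporter units sensing endogenous transcription factor activity; 24 h compound exposure. Reporter mRNA measured by RT-PCR, 6-FAM primer extension, HpaI digestion and capillary electrophoresis; bidirectional fit versus DMSO.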

[7] = ATG_M_61_CIS: Attagene CIS-FACTORIAL HepG2 Assay for M61 Transcription Factor (Internal Marker) (AID 2282937); conditions: HepG2 Attagene CIS-FACTORIAL M61 internal marker reporter; actives raise or lower the signal
How it was run: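 Background-control endpoint: HepG2 cells with cis-regulated reporter constructs, 24 h exposure, reporter mRNA detected via fluorescent primer extension and capillary electrophoresis; values from bidirectional fitting with DMSO baseline.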

[8] = ATG_EGR_CIS: Attagene CIS-FACTORIAL HepG2 Assay for human Early Growth Response 1 (EGR1) (AID 2282938); conditions: HepG2 Attagene CIS-FACTORIAL EGR reporter mRNA; actives raise or lower the signal
How it was run: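 Endpoint derived by bidirectional fitting versus DMSO vehicle. Method: cis-promoter reporter units transfected into HepG2, 24 h dosing, RNA isolation, RT-PCR with 6-FAM primer extension and HpaI digestion, then capillary electrophoresis fluorescence detection.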

[9] = ATG_Ets_CIS: Attagene CIS-FACTORIAL HepG2 Assay for human Erythroblast Transformation Specific (ETS) (AID 2282941); conditions: HepG2 ETS cis-reporter transcription, actives raise or lower the signal
How it was run: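 Human HepG2 hepatoma cells were transiently transfected with promoter-driven reporter constructs and treated for 24 hours. Reporter transcripts were quantified by RT-PCR with fluorescent primer extension; bidirectional curve fitting used DMSO as reference.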

[10] = biological target: Hepatocyte nuclear factor 3-beta (Homo sapiens) (UniProt Q9Y261); test: ATG_FoxA2_CIS: Attagene CIS-FACTORIAL HepG2 Assay for human Forkhead box A2 (FOXA2) (AID 2282942); conditions: HepG2 cis-reporter transcription factor activity, 24 h; actives raise or lower the signal
Sequence of Hepatocyte nuclear factor 3-beta (Homo sapiens) (Q9Y261 whole entry, looked up): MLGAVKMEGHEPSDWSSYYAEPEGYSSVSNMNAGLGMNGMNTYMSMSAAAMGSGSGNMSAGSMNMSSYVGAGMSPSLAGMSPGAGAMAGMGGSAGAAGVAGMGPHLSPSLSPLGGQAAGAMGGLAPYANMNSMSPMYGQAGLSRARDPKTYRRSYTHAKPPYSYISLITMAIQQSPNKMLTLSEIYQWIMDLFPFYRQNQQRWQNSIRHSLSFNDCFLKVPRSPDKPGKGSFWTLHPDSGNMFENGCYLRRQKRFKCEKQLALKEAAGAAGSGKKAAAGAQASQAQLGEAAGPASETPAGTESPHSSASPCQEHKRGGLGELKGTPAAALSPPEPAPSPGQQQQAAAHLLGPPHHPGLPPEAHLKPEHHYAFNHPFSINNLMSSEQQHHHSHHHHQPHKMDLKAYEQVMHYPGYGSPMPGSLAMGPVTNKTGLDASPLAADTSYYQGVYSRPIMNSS
How it was run: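 Measured: reporter mRNA induction or loss in HepG2 transiently carrying multiple cis-regulated reporter units, 24 h after dosing. Quantified by RT-PCR plus capillary electrophoresis, normalised to DMSO.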

[11] = ATG_FoxO_CIS: Attagene CIS-FACTORIAL HepG2 Assay for human Forkhead box O (FoxO) (AID 2282943); conditions: HepG2 Attagene cis-reporter, FoxO element, mRNA; actives raise or lower the signal
How it was run: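 Values reflect reporter mRNA induction or loss in HepG2 cells 24 h post-dosing, fitted bidirectionally with DMSO as negative control and baseline. Detection used RT-PCR and fluorescence capillary electrophoresis.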

[12] = ATG_GATA_CIS: Attagene CIS-FACTORIAL HepG2 Assay for human GATA Binding Protein (AID 2282944); conditions: HepG2 GATA cis-element reporter, Attagene multiplex mRNA; actives raise or lower the signal
How it was run: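 HepG2 cells transiently transfected with multiplexed cis-element reporter units measure endogenous GATA activity; after 24 h compound exposure, reporter mRNA quantified by RT-PCR and capillary electrophoresis. Changes fitted in both directions vs DMSO.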

[13] = ATG_ISRE_CIS: Attagene CIS-FACTORIAL HepG2 Assay for human Interferon Regulatory Factor 1 (IRF1) binding to an Interferon-Stimulated Response Element (ISRE) (AID 2282948); conditions: HepG2 ISRE cis-reporter (Attagene), mRNA transcription readout; actives raise or lower the signal
How it was run: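 Cell-based cis-reporter assay; HepG2; 24 h exposure; reporter mRNA by RT-PCR plus capillary electrophoresis fluorescence; activity in either direction scored relative to DMSO.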

[14] = ATG_M_32_CIS: Attagene CIS-FACTORIAL HepG2 Assay for M32 Transcription Factor (Internal Marker) (AID 2282949); conditions: HepG2 Attagene cis-factorial M32 reporter, mRNA; actives raise or lower the signal;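 further: background control marker of the multiplexed CIS panel rather than a real target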
How it was run: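 Following 24 h chemical exposure of HepG2 cells transiently expressing cis-promoter reporter constructs, reporter transcript levels were determined by RT-PCR with fluorescent labelling and capillary electrophoresis, then fitted bidirectionally against DMSO.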

[15] = ATG_M_06_CIS: Attagene CIS-FACTORIAL HepG2 Assay for M06 Transcription Factor (Internal Marker) (AID 2282950); conditions: HepG2 Attagene CIS-FACTORIAL M06 internal marker reporter; actives raise or lower the signal
How it was run: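 Internal background marker within multiplexed cis-reporter HepG2 system. Cells transiently transfected, dosed 24 h; reporter mRNA measured by RT-PCR, HpaI digestion and capillary electrophoresis. Bidirectional fit relative to DMSO.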

[16] = biological target: Hepatocyte nuclear factor 6 (Homo sapiens) (UniProt Q9UBC0); test: ATG_HNF6_CIS: Attagene CIS-FACTORIAL HepG2 Assay for human Hepatocyte Nuclear Factor 6 (HNF6) (AID 2282952); conditions: HepG2 Attagene cis-factorial HNF6 reporter transcription; actives raise or lower the signal
Sequence of Hepatocyte nuclear factor 6 (Homo sapiens) (Q9UBC0 whole entry, looked up): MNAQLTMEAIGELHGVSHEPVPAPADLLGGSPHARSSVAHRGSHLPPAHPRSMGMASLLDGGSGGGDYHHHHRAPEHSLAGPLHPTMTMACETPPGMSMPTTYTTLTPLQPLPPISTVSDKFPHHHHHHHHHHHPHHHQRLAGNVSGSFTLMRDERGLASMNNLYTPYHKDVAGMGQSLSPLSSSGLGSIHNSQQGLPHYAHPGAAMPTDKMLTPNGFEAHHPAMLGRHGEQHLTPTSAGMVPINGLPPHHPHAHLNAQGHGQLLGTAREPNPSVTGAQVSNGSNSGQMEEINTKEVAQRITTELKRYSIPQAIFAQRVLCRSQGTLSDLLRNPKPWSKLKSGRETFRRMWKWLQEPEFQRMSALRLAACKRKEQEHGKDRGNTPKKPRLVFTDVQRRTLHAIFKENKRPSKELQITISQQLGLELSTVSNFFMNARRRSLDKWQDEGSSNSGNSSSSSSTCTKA
How it was run: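 Multiplexed mRNA reporter assay in transfected HepG2; 24 h dosing; RT-PCR plus capillary electrophoresis fluorescence; DMSO-referenced bidirectional curve fitting.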

[17] = ATG_MRE_CIS: Attagene CIS-FACTORIAL HepG2 Assay for human Metal Responsive Element (MRE) (AID 2282954); conditions: HepG2 MRE cis-reporter transcription, Attagene multiplex; actives raise or lower the signal
How it was run: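 HepG2 cells transiently transfected with multiple cis-element reporter units measure endogenous MTF1-driven transcription. After 24 h compound exposure, reporter mRNA is quantified by RT-PCR with 6-FAM labelling, HpaI digestion and capillary electrophoresis; bidirectional fits versus DMSO.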

[18] = ATG_Sox_CIS: Attagene CIS-FACTORIAL HepG2 Assay for human SRY-box transcription factor (SOX) (AID 2282960); conditions: HepG2 Attagene cis-factorial SOX reporter, mRNA; actives raise or lower the signal
How it was run: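 Gain- or loss-of-signal endpoint, fitted bidirectionally with DMSO as negative control. Based on reporter mRNA from transfected HepG2 cells harvested 24 h post-treatment and quantified via RT-PCR and capillary electrophoresis.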

[19] = biological target: Transcription factor Sp1 (Homo sapiens) (UniProt P08047); test: ATG_Sp1_CIS: Attagene CIS-FACTORIAL HepG2 Assay for human Specificity Protein 1 (Sp1) (AID 2282961); conditions: HepG2 Sp1 cis-reporter transcription, actives raise or lower the signal
Sequence of Transcription factor Sp1 (Homo sapiens) (P08047 whole entry, looked up, the tested form may be a part): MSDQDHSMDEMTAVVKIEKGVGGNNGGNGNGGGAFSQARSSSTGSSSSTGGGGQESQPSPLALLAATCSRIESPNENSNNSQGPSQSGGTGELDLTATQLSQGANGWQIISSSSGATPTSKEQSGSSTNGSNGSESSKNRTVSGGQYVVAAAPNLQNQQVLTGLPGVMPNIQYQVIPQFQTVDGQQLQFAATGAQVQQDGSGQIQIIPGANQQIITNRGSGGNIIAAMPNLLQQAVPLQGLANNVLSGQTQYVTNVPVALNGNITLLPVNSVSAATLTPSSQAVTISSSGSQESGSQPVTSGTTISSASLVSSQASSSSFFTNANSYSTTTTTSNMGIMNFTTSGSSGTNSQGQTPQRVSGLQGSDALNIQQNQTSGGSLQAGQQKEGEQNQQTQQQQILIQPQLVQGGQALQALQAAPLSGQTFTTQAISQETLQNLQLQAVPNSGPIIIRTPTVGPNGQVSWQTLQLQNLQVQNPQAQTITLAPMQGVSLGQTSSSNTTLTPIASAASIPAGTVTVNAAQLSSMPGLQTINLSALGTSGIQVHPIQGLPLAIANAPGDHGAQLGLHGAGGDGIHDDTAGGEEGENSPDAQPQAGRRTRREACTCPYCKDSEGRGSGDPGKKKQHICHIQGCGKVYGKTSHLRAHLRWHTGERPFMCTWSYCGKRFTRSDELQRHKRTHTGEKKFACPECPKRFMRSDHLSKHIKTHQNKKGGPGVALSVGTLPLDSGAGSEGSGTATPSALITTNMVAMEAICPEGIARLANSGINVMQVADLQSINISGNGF
How it was run: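 Endpoint reflects endogenous Sp1 transcriptional activity, not an exogenous fusion protein: HepG2 cells with transfected cis-regulated reporters, 24 h dosing, RT-PCR/capillary electrophoresis mRNA read-out, DMSO-normalised bidirectional fit.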

[20] = biological target: Signal transducer and activator of transcription 3 (Homo sapiens) (UniProt P40763); test: ATG_STAT3_CIS: Attagene CIS-FACTORIAL HepG2 Assay for human Signal Transducer and Activator of Transcription 3 (STAT3) (AID 2282963); conditions: HepG2, Attagene cis-factorial STAT3 reporter transcription; actives raise or lower the signal
Sequence of Signal transducer and activator of transcription 3 (Homo sapiens) (P40763 whole entry, looked up): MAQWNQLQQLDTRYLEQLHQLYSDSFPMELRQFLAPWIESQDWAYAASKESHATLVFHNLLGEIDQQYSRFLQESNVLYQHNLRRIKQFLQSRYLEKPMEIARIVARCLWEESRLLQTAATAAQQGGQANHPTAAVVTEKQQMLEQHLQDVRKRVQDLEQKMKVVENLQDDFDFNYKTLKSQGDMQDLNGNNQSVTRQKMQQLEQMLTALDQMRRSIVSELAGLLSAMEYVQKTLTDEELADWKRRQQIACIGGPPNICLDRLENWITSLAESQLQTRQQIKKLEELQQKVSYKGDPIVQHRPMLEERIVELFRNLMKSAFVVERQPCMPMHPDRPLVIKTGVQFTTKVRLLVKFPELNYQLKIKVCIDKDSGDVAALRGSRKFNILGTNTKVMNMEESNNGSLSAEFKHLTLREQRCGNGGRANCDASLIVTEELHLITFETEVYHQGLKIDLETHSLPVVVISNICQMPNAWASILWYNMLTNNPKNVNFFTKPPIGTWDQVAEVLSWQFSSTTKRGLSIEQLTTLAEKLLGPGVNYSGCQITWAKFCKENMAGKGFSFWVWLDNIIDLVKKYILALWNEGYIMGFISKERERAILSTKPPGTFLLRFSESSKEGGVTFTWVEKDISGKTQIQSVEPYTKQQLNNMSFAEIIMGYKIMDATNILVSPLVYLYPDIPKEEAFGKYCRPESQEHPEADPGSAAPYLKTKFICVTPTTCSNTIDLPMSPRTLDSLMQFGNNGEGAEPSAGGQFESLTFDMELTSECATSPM
How it was run: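 HepG2 cells transiently transfected with cis-element-driven multiple reporter transcription units; after 24 h chemical exposure, reporter mRNA measured by RT-PCR, 6-FAM primer-extension labelling, HpaI digestion and capillary electrophoresis. Bidirectional fitting versus DMSO baseline.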

Measured: AC50

SCc1ccco1
inactive: [1] | [4] | [5] | [6] | [7] | [8] | [9] | [10] | [11] | [12] | [13] | [14] | [15] | [16] | [17] | [18] | [19] | [20]
active: [2] 62.8 µM | [3] 52 µM

O=P1(NCCCl)OCCCN1CCCl (stereo not given)
inactive: [1] | [2] | [3] | [4] | [5] | [6] | [7] | [8] | [9] | [10] | [11] | [12] | [13] | [14] | [15] | [16] | [17] | [18] | [19] | [20]

CCC(Br)(CC)C(=O)NC(N)=O
inactive: [1] | [2] | [3] | [4] | [5] | [6] | [7] | [8] | [9] | [10] | [11] | [12] | [13] | [14] | [15] | [16] | [17] | [18] | [19] | [20]

CC1OC(C)OC(C)O1 (stereo not given)
inactive: [1] | [2] | [3] | [4] | [5] | [6] | [7] | [8] | [9] | [10] | [11] | [12] | [13] | [14] | [15] | [16] | [17] | [18] | [19] | [20]

CC(C)C(=O)Cl
inactive: [1] | [2] | [3] | [4] | [5] | [6] | [7] | [8] | [9] | [10] | [11] | [12] | [13] | [14] | [15] | [16] | [17] | [18] | [19] | [20]

O=P(O)(Oc1ccccc1)Oc1ccccc1
inactive: [1] | [2] | [3] | [4] | [5] | [6] | [7] | [8] | [9] | [10] | [11] | [12] | [13] | [14] | [15] | [16] | [17] | [18] | [19] | [20]

C=CCc1ccc(OC(=O)Cc2ccccc2)c(OC)c1
inactive: [1] | [2] | [3] | [4] | [5] | [6] | [7] | [8] | [9] | [10] | [11] | [12] | [13] | [14] | [15] | [16] | [17] | [18] | [19] | [20]

CCc1cccc(C)c1N(C(=O)CCl)[C@@H](C)COC
inactive: [1] | [2] | [3] | [4] | [5] | [6] | [7] | [9] | [10] | [11] | [12] | [13] | [14] | [15] | [16] | [18] | [19] | [20]
active: [8] 57.9 µM | [17] 31.3 µM

CCCCOC(=O)CCC(=O)OCCCC
inactive: [1] | [2] | [3] | [4] | [5] | [6] | [7] | [8] | [9] | [10] | [11] | [12] | [13] | [14] | [15] | [16] | [17] | [18] | [19] | [20]

Cc1cc(C)c(C2=C(OC(=O)CC(C)(C)C)C3(CCCC3)OC2=O)c(C)c1
inactive: [1] | [2] | [4] | [5] | [6] | [7] | [9] | [10] | [11] | [12] | [14] | [15] | [16] | [18] | [20]
active: [3] 174 µM | [8] 104 µM | [13] 168 µM | [17] 76 µM | [19] 88.6 µM

Cl/C=C\CCl
inactive: [1] | [2] | [3] | [4] | [5] | [6] | [7] | [8] | [9] | [10] | [11] | [12] | [13] | [14] | [15] | [16] | [17] | [18] | [19] | [20]
